Results on eight molecules are retold here after PubChem BioAssay (Tox21).

The structures appear in SMILES notation. Unmarked numbers belong to inactive results. Inconclusive results are not listed. Calls of active or inactive are those of the source. Unless noted, calls come from the whole dose curve; as a rule, active = well fitted curve in the direction sought with a large enough effect in the repeat runs; inconclusive = weak or mixed curves; inactive = no such curve, though single readings can be large; an effect the other way counts as inactive or inconclusive.

Assay [1] can be described thus: qHTS assay to identify small molecule antagonists of the androgen receptor (AR) signaling pathway using the MDA cell line in the presence of 0.5 nM R1881 - cell viability counter screen (AID 1259242). Note: nearly all actives have a fitted effect of over 45% in size. The method, boiled down:
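Live-cell protease fluorescence, CellTiter-Fluor, 30 min at 37C. Cells: MDA-kb2, 3,000/well, preincubated 5 hr. Compounds plus 0.5 nM R1881 final, 16 hr, 37C, 0% CO2.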
On the technique in general: In qHTS, concentration-response curves come from the screen itself.

Assay [2] deals with Estrogen receptor (Homo sapiens) (UniProt P03372). The experiment in a line: qHTS assay to identify small molecule antagonists of the estrogen receptor alpha (ER-alpha) signaling pathway using the BG1 cell line in the presence of 0.1 nM 17-beta-estradiol (AID 1259244). Note: nearly all actives have a fitted effect of over 50% in size. Note: potency is the fitted concentration of half-maximal effect. The method, boiled down: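 Luminescence after ONE-Glo (30 min, room temperature) measured ERE-luciferase activity in VM7Luc4E2 cells treated 22 h with compound and 0.1 nM final 17beta-estradiol as stimulator.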

Assay [3] is described as follows: qHTS assay to identify small molecule phospholipidosis (PLD) inducers (AID 1259344; active = well fitted curve in the direction sought with a large enough effect; an effect the other way counts as inactive or inconclusive). The essentials:
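Phospholipid accumulation was scored by imaging: fixed, Hoechst-counterstained HepG2 cells stained with LipidTOX Red after 24 h compound exposure at 37 C. Read-outs were pit count and pit intensity per well or per cell, with amiodarone and DMSO controls.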

A short description of assay [4]: qHTS assay to identify small molecule HDAC inhibitors (AID 1259364). Note: potency is the fitted concentration of half-maximal effect.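 Note: wild-type HCT-116 cells with endogenous class I/II HDAC activity; nearly all actives have a fitted effect of over 45% in size.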 The essentials:
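HCT-116 (wild type), 1,500 cells/well, overnight; compound 2 hr 37C 5% CO2; HDAC-Glo I/II reagent 30 min RT; luminescence readout.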

The nature of assay [5]: qHTS assay to identify small molecule HDAC inhibitors - cell viability counter screen (AID 1259365). Note: series mostly up to about 92 µM; nearly all actives have a fitted effect of over 50% in size. The method, boiled down:
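Wild-type HCT-116 cells were seeded at 1,500 per well, incubated overnight at 37 C, then exposed to compounds in DMSO for 2hr. Viability was read by CellTiter-Glo luminescence after 30min at room temperature.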

Assay [6] in a line: qHTS assay to identify small molecule agonists of the sonic hedgehog signaling (Shh) pathway - cell viability counter screen (AID 1259366). Note: nearly all actives have a fitted effect of over 50% in size. The essentials:
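NIH/3T3-derived 3T3 Gli1-Luc cells (stable Gli1-responsive firefly luciferase reporter) were seeded, rested 4 hr at 37 C/5% CO2, then exposed to compounds in DMSO for 24 hr; viability was read by CellTiter-Fluor fluorescence in the same wells.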

Assay [7] is described as follows: qHTS assay to identify small molecule antagonists of the sonic hedgehog signaling (Shh) pathway - cell viability counter screen (AID 1259367). Note: nearly all actives have a fitted effect of over 55% in size. The method, boiled down:
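Viability was read by CellTiter-Fluor fluorescence in the same wells, reagent added 23 hr into compound treatment and incubated 1 hr at 37C. The 3T3 Gli1-Luc reporter cells (2,000/well) received conditioned medium after compound and ran 24 hr.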

Assay [8] can be described thus: qHTS assay to identify small molecule agonists of the sonic hedgehog signaling (Shh) pathway (AID 1259368; calls by dose curve; note: series mostly up to about 92 µM; nearly all actives have a fitted effect of over 15% in size). The method, boiled down:
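Read-out: firefly luciferase luminescence from a Gli1 response element reporter stably integrated in NIH/3T3-derived 3T3Gli1-Luc cells, measured 30 min at room temperature after reagent addition. Compound exposure lasted 24 hr at 37 C, 5% CO2.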

Assay [9] is described as follows: qHTS assay to identify small molecule antagonists of the sonic hedgehog signaling (Shh) pathway (AID 1259369; calls by dose curve; note: nearly all actives have a fitted effect of over 45% in size). The method, boiled down:
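Luminescence readout: firefly Luc under Gli1 response element in 3T3Gli1-Luc cells (NIH/3T3 clone). Antagonist mode, stimulation by conditioned medium; compound exposure 24hr at 37 C, 5% CO2.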

Assay [10] addresses Estrogen receptor beta (Homo sapiens) (UniProt Q92731). Put plainly: qHTS assay to identify small molecule agonists of the estrogen receptor beta (ER-beta) signaling pathway (AID 1259377; active = well fitted activation curve with a large enough effect in the signal ratio in the repeat runs, not every such curve was filed as active; the % refers to the signal ratio). The essentials: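 ER-beta-UAS-bla HEK293T (GripTite) cells carrying a UAS-driven beta-lactamase reporter, in medium with 2% charcoal-stripped FBS, were exposed to compounds for 16 hr at 37C; LiveBLAzer B/G FRET substrate was then added and fluorescence read after 2 hours at room temperature.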

The target is the same in assay [11]. Put plainly: qHTS assay to identify small molecule antagonists of the estrogen receptor beta (ER-beta) signaling pathway (AID 1259378; active = well fitted inhibition curve with a large enough effect in the signal ratio in the repeat runs, not every such curve was filed as active; the % refers to the signal ratio). The method, boiled down:
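Antagonist mode: compounds added to beta-lactamase reporter HEK293T ER-beta-UAS cells stimulated with E2 (1nM final), 16 hr at 37C. LiveBLAzer B/G FRET substrate, 2 hours room temperature, fluorescence read-out.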

Assay [12] can be described thus: qHTS assay to identify small molecule agonists of the androgen receptor (AR) signaling pathway in the presence of an antagonist - cell viability counter screen (AID 1259379).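 Note: MDA-kb2 human breast cancer cells carrying an MMTV luciferase reporter; series mostly up to about 92 µM; nearly all actives have a fitted effect of over 25% in size.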 The essentials:
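Viability counter screen: CellTiter-Fluor fluorescence, measured in the same wells as the luciferase read-out. MDA-kb2 cells, 3,000/well, with nilutamide at 3.0uM final and compounds at 15 concentrations, 16 hr at 37C, 0% CO2.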

Assay [13] in a line: qHTS assay to identify small molecule agonists of the estrogen receptor beta (ER-beta) signaling pathway - cell viability counter screen (AID 1259380). Note: nearly all actives have a fitted effect of over 30% in size. Note: potency is the fitted concentration of half-maximal effect. The essentials:
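Luminescence read-out (CellTiter-Glo, 30 min, room temp) taken in the same wells as the beta-lactamase reporter assay; ER-beta-UAS-bla HEK293T cells exposed to DMSO-dissolved compounds for 16 hr at 37C in 2% charcoal-stripped FBS medium.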

Assay [14] is described as follows: qHTS assay to identify small molecule antagonists of the estrogen receptor beta (ER-beta) signaling pathway - cell viability counter screen (AID 1259382). Note: series mostly up to about 92 µM; nearly all actives have a fitted effect of over 55% in size. The essentials: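 Luminescent ATP read-out (CellTiter-Glo, 30 min, RT) taken in the same wells as the bla reporter assay. HEK293T ER-beta-UAS-bla cells in 2% charcoal-stripped FBS were exposed to compounds with 1nM E2 for 16 hr at 37C.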

Assay [15] addresses Estrogen receptor (Homo sapiens) (UniProt P03372). Put plainly: qHTS assay to identify small molecule agonists of the estrogen receptor alpha (ER-alpha) signaling pathway in the presence of an antagonist (AID 1259383; calls by dose curve; note: top concentration of the series differs between compounds; nearly all actives have a fitted effect of over 15% in size). The method, boiled down: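 Luciferase luminescence (ONE-Glo, 30min at room temperature) measured in VM7Luc4E2 cells after 22hr compound exposure at 15 concentrations, with 10.0nM ICI-182,780 final present; cells express endogenous ER-alpha and carry four EREs upstream of luciferase.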

A short description of assay [16]: qHTS assay to identify small molecule agonists or antagonists of the thyroid stimulating hormone receptor (TSHR) signaling pathway - wild type cell line counter screen (AID 1259384; calls by dose curve). The method, boiled down: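 Counter screen in untransfected Hek293: compounds (15-point titration, triplicate) plus phosphodiesterase inhibitor Ro20-1724 added after 18 h plating; 30 min RT. Intracellular cAMP via competitive d2/cryptate immunoassay, 1 h incubation.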

A short description of assay [17]: qHTS assay to identify small molecule agonists of the estrogen receptor alpha (ER-alpha) signaling pathway in the presence of an antagonist - cell viability counter screen (AID 1259386). Note: nearly all actives have a fitted effect of over 30% in size. Note: potency is the fitted concentration of half-maximal effect. The method, boiled down: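 Read-out: CellTiter-Fluor fluorescence after 1hr reagent incubation, measured in the same wells as the luciferase readout. VM7Luc4E2 cells were exposed to 15 compound concentrations with 10.0nM ICI-182,780 for 22hr at 37C.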

Assay [18] has as its target Androgen receptor (Homo sapiens) (UniProt P10275). Put plainly: qHTS assay to identify small molecule antagonists of the androgen receptor (AR) signaling pathway using the MDA cell line in the presence of 0.5 nM R1881 (AID 1259243). Note: potency is the fitted concentration of half-maximal effect; nearly all actives have a fitted effect of over 50% in size. The essentials:
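MDA-kb2, MMTV-luc (AR/GR elements); 3,000 cells/well; cpd + 0.5 nM R1881 final; 16 hr 37C, 0% CO2; ONE-Glo 30 min RT; luminescence.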

Assay [19] shares this target. Put plainly: qHTS assay to identify small molecule agonists of the androgen receptor (AR) signaling pathway in the presence of an antagonist (AID 1259381; calls by dose curve; note: nearly all actives have a fitted effect of over 15% in size). The essentials:
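Luciferase read-out (ONE-Glo, 30min room temperature) in MDA-kb2 MMTV-reporter cells; agonist mode run in presence of AR antagonist nilutamide, 3.0uM final. Compounds tested as 15-point series, 16hr exposure at 37C, 0% CO2.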

In assay [20] the target is Thyrotropin receptor (Homo sapiens) (UniProt P16473). Put plainly: qHTS assay to identify small molecule antagonists of the thyroid stimulating hormone receptor (TSHR) signaling pathway (AID 1259385; calls by dose curve; note: nearly all actives have a fitted effect of over 20% in size). The method, boiled down:
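Antagonist mode: compound-treated TSHR-expressing HEK293 cells were stimulated with 1.5 ng/mL TSH (final) in presence of Ro20-1724 for 30 min at RT. HTRF cAMP detection after 1 h; each compound tested at 15 concentrations, triplicate.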

Chain of Estrogen receptor beta (Homo sapiens) (Q92731 whole entry, looked up): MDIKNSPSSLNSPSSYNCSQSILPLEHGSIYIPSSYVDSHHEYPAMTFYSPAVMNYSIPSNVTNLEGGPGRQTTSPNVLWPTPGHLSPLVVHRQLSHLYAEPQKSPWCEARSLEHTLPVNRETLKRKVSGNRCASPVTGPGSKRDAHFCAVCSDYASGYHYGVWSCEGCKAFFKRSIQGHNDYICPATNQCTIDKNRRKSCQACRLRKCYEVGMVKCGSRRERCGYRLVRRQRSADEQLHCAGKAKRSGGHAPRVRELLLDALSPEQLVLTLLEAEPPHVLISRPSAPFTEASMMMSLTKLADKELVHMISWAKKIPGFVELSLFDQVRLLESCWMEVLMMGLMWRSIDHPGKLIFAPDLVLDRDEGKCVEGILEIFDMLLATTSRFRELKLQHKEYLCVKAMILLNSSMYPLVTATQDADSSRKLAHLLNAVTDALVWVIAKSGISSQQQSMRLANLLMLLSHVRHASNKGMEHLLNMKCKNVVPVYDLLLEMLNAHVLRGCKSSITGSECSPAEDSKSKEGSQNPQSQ
Chain of Thyrotropin receptor (Homo sapiens) (P16473 whole entry, looked up): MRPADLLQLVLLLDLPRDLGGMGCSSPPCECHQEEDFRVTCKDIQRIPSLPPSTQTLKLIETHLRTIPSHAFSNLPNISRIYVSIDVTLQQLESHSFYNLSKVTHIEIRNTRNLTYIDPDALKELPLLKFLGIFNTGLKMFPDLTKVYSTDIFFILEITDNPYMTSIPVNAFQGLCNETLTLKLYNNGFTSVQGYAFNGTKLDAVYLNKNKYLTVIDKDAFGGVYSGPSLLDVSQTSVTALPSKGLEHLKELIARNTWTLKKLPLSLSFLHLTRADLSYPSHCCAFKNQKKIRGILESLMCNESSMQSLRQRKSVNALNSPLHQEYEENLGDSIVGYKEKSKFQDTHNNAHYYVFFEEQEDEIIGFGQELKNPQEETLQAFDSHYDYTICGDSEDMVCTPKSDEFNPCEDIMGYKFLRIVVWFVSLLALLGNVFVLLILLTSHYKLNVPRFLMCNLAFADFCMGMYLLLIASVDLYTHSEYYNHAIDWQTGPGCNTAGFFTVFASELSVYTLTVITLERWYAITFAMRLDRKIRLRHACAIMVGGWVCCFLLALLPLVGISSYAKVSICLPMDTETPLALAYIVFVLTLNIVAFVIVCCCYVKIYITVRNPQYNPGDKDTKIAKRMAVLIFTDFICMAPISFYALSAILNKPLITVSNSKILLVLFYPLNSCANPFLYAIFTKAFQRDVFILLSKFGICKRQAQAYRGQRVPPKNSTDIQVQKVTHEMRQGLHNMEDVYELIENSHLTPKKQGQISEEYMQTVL
Chain of Estrogen receptor (Homo sapiens) (P03372 whole entry, looked up): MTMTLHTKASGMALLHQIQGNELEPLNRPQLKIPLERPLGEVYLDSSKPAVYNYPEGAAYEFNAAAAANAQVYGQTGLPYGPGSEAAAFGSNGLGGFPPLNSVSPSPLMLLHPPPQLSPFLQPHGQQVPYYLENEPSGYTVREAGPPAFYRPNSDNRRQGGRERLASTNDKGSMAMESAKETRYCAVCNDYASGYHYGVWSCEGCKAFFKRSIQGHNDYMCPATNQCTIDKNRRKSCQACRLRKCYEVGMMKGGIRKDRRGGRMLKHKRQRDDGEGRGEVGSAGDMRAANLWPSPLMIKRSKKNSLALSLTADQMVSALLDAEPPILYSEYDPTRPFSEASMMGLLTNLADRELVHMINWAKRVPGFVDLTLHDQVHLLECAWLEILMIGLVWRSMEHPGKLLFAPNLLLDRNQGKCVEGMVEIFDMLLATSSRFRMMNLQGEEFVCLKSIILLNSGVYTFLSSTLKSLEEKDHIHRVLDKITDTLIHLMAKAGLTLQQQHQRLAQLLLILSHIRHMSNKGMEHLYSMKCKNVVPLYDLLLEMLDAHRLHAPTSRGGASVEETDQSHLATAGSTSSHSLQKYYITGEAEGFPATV
Chain of Androgen receptor (Homo sapiens) (P10275 whole entry, looked up): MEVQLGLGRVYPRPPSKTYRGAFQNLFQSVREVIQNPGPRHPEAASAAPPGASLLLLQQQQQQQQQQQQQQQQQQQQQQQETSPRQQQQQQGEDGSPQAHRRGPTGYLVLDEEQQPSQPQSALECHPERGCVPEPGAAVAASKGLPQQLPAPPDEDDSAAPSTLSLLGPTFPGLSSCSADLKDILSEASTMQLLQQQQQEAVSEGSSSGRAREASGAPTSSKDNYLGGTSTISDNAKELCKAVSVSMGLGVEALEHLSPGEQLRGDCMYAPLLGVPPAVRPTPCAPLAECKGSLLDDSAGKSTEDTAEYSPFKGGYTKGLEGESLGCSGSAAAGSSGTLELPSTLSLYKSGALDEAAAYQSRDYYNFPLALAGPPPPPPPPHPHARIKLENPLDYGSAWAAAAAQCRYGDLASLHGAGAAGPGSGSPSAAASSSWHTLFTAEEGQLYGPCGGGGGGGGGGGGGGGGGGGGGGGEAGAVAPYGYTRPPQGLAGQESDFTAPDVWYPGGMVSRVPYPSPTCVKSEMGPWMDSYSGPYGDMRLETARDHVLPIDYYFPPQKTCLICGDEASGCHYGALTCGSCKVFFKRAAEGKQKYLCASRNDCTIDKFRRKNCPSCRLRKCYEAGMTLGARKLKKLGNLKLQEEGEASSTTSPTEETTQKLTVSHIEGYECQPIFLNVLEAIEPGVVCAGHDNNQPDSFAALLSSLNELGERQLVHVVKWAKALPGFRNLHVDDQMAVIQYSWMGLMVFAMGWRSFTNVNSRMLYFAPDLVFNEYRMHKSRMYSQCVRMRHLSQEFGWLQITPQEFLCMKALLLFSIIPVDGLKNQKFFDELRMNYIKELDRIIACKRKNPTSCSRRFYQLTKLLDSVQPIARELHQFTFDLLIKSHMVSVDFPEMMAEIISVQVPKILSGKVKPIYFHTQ

As for `c1ccc(CN(CC2=NCCN2)c2ccccc2)cc1`, the result in [1], in assay [3], in assay [5], in assay [10], in assay [14] and in assay [16] was inactive. The Potency result in [2], in [4], in assay [6], in assay [7], in [8] and in [9] was “inactive” in each case. For the same molecule, the Potency result in [11], in [12], in assay [13], in [15] and in [17] was “inactive” throughout.

Take `CCc1cc2cc(OC)c(OC)cc2c(Cc2ccccc2)n1`: the result in assay [1], in [10], in assay [14] and in assay [16] was inactive. Moreover, the Potency in [18] was 4.22 µM (active). For the same molecule, the Potency entry in assay [4], in assay [6], in assay [7], in [8], in assay [12] and in assay [13] was “inactive” in each case. The Potency entry in [19], in assay [15], in [20] and in [17] was “inactive” in each case.

As for `CC/C=C\CCOC(=O)CCCCC`, the outcome in [1], in [5] and in [14] was inactive. Also, the Potency entry in [2], in [4], in [6], in assay [7], in assay [8] and in assay [9] was “inactive” in each case. Also, the Potency result in assay [12], in assay [13], in assay [15], in assay [20] and in [17] was “inactive” throughout.

On to `Cc1nc(N)nc(N)c1-c1ccc(Cl)c(Cl)c1`, for which the outcome in assay [1], in [5] and in [10] was inactive. Further, the values for the Potency in assay [2] and in [13] were 13.3 µM (active) and 2.66 µM (active), respectively. For the same molecule, the Potency result in assay [4], in assay [6], in assay [7], in [8], in assay [12] and in [15] was “inactive” each time. The Potency entry in assay [17] was “inactive”.

Turning to `CC(C)(C)c1ccc(OC(=O)c2ccccc2O)cc1`, the result in [1], in assay [5], in assay [14] and in assay [16] was inactive. The Potency result in assay [2], in assay [6], in [7], in [8], in assay [9] and in [12] was “inactive” each time. For the same molecule, the Potency result in assay [17] was “inactive”. Besides, the Potency in assay [4] was 27.3 µM (active).

Consider `O=C1CCCc2ccccc21`, for which the outcome in [1], in assay [5] and in assay [14] was inactive. Further, the Potency result in [2], in assay [4], in assay [6], in assay [7], in assay [8] and in assay [9] was “inactive” each time. The Potency result in [11], in [12], in assay [13], in assay [15], in assay [20] and in assay [17] was “inactive” in each case.

For `Nc1ccc(Oc2ccc(N)c(N)c2)cc1`, the outcome in assay [1], in assay [5], in assay [14] and in [16] was inactive. The Potency result in assay [2], in [7], in assay [9], in assay [12] and in assay [15] was “inactive” each time. The Potency in assay [4] is 30.6 µM (active); in assay [17] it was 54.5 µM (active).

For `CC(C)S`, the outcome in [1], in assay [5], in assay [14] and in assay [16] was inactive. The Potency entry in assay [2], in assay [4], in assay [6], in [7], in [8] and in assay [9] was “inactive” in each case. Moreover, the Potency entry in [12], in assay [13], in [15] and in [17] was “inactive” in each case.
